# High-throughput results deposited in PubChem by several laboratories.
# CYP2C19 inh – blocks human cytochrome P450 2C19 | AID 778 | 96,000 tested, 21% active | inhibition, % at 5 µM | CYP2C19 Supersomes, luciferin-H EGE luminescence, 30 min | P33261;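 active means CYP2C19 inhibition above a set limit at 5 µM in the primary screen, cut at about 50% in these data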;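 further: plate controls were negative control wells for no effect and 2.5 mM tranylcypromine positive control for full effect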
# CYP2C19 act – increases human CYP2C19 enzyme activity. 96,000 tested, under 10 active. P33261. recombinant CYP2C19, luciferin-H EGE luminescence; stronger effect = higher value; 0 = fully inhibited enzyme, 1 = untreated enzyme. AID 1025. activation factor at 5 µM;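 active means activation factor of at least 2 at 5 µM in the primary screen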;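 further: 0 = wells with 2.5 mM tranylcypromine and 1 = vehicle-only wells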
# CYP2C9 activ – CYP2C9 (human) activation; recombinant CYP2C9, luciferin-H conversion, luminescence; stronger effect = higher value; factor 1 = untreated enzyme, 0 = blocked; activation factor at 5 µM; 96,000 tested, 1.4% active; AID 1024;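 active means activation factor of 2 or more for CYP2C9 at a 5 µM dose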;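 further: 0 = sulfaphenazole-blocked wells and 1 = vehicle-only wells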
# Target sequence (P11712 whole entry, looked up): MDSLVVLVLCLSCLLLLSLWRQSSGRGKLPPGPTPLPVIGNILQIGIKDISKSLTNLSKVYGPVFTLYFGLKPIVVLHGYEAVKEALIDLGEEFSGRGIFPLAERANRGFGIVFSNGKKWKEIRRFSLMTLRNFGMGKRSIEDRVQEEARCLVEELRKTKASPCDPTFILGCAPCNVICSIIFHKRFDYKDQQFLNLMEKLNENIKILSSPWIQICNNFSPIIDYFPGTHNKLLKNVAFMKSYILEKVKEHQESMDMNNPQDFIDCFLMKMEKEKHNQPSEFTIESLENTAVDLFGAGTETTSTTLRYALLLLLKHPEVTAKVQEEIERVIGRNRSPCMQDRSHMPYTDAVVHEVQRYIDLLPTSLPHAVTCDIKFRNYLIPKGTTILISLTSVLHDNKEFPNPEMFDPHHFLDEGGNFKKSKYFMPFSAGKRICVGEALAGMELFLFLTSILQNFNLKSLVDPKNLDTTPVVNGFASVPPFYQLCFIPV
# CYP2C9 inhib – inhibitors of human CYP2C9; 96,000 tested, 20% active; inhibition, % at 5 µM; CYP2C9 Supersomes, luciferin-H conversion, luminescence; P11712;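 active means blocking of liver enzyme CYP2C9 beyond about 50% at 5 µM, limit read from the data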
# Measles CPE – protection of cells from measles virus; Measles virus-infected cells, CPE protection, absorbance; protection (pct of control), % at 4 µM; 140,000 tested, 1.5% active; in the data active means protection mostly above about 24%, no sharp cut-off; inactive means mostly below about 26%
# The depositor's hits bear a star; . = no result shown. Only some compounds are listed: those with a hit (about 22% of all), similar ones and a draw of the others.
SMILES,CYP2C19 inh,CYP2C19 act,CYP2C9 activ,CYP2C9 inhib,Measles CPE
Cc1ccc(C)c(SCC(=O)NCc2ccco2)c1,31,0.7,1,1,2
CC(=O)NCCn1c(SCC(=O)NCc2ccco2)nc2ccccc2c1=O,85*,0.2,1.2,-15,23
CCCCN(CC(=O)Nc1c(C)cccc1CC)C(=O)SCC,71*,0.3,0.5,49,32
Cc1cc(=O)oc2cc(OCC(=O)OCC(=O)Nc3ccc(C(C)C)cc3)ccc12,.,.,.,.,3
O=c1sc2ccccc2n1COc1ccc(Cl)cc1,100*,0,0.1,94*,8
CCc1cc2c(-c3ccccc3)cc(=O)oc2c(CN2CCOCC2)c1O,78*,0.2,0.1,92*,7
c1ccc(-c2cc(-c3nn4c(-c5ccco5)nnc4s3)c3ccccc3n2)cc1,37,0.6,0.2,77*,3
O=C(NCCCc1ccccc1)Nc1cccc(Cl)c1,.,.,.,.,4
Cc1nc(C(=O)Nc2cc(Cl)ccc2Cl)nn1-c1cc(OC(C)C)c(Cl)cc1Cl,20,0.8,0.1,87*,18
COc1ccc(OC)c(NC(=O)C2CCCN(S(=O)(=O)c3cccc4cccnc34)C2)c1 (configuration not stated),69*,0.3,0.8,17,10
S=C(NCc1ccccn1)Nc1cccc(Cl)c1,57*,0.4,1.1,-12,10
COc1ccc(OC)c(/C=C(\NC(=O)c2ccccc2)C(=O)N/N=C/c2ccc(C)s2)c1,7,0.9,1,1,35*
CC1(C)NC(=O)N(CC(O)COc2ccc(-c3ccccc3)cc2)C1=O (configuration not stated),44,0.6,0.9,13,2
COc1cccc(-c2nc(NCCN3CCOCC3)c3ccccc3n2)c1O,32,0.7,0.4,56*,5
Cc1ccc(S(=O)(=O)C2(C(=O)N3CCCCC3C)CC2)cc1 (configuration not stated),72*,0.3,0.9,7,20
CCOCCCNC(=O)c1ccc(CS(=O)(=O)Cc2ccc(C)cc2)o1,11,0.9,0.8,18,16
CC1CCN(C2(O)C(=O)Nc3ccc([N+](=O)[O-])cc32)CC1 (configuration not stated),42,0.6,0.3,66*,2
CS(=O)(=O)N(CC(=O)N1CCc2ccccc2C1)Cc1ccc(Cl)cc1,88*,0.1,0.2,85*,1
CN1C(=O)/C(=C/c2cc(N=Nc3ccccc3)ccc2O)SC1=S,14,0.9,0.7,29,6
Cc1ccc2[nH]c(O)c(N=NC(=O)C(C)n3cnc4ccccc4c3=O)c2c1 (configuration not stated),.,.,.,.,17
COc1ccccc1C(=O)NCCc1nc2ccccc2n1C,97*,0,1.1,-13,5
C=CCC1CCCC(=O)N2CC[C@H](O)C12 (some centres not stated),.,.,.,.,7
O=C(Cn1nnc2c(cnn2-c2ccc(F)cc2)c1=O)OC1CCCCC1,62*,0.4,0.5,46,3
CCC1=NN(C(=O)CCc2ccccc2)C(O)(C(F)(F)F)C1 (configuration not stated),67*,0.3,0.5,48,13
Cc1ccc2c(c1)NC(=O)C(CC(=O)NCCN(CC(C)C)CC(C)C)O2 (configuration not stated),4,1,0.5,51*,0
SMILES,CYP2C19 inh,CYP2C19 act,CYP2C9 activ,CYP2C9 inhib,Measles CPE
CC(=O)N(/N=C1\Sc2ccccc2C1=O)c1ccccc1,50*,0.5,0.4,63*,7
COc1cc(-c2nn3c(Cc4ccccc4)nnc3s2)cc(OC)c1OC,53*,0.5,0.3,70*,6
CC(C)CC(NC(=O)C(NC(=O)OC(C)(C)C)C(C)C)C(=O)N1CCCC1C(N)=O (configuration not stated),-1,1,1,3,18
CCCc1cc(C(N)=O)c(NC(=O)c2cc(C)on2)s1,18,0.8,0.4,64*,16
NS(=O)(=O)c1cccc(NC(=O)CN2CCN(Cc3ccc4c(c3)OCO4)CC2)c1,.,.,.,.,15
COC(=O)c1ccc(NC(=O)CSCc2ccccc2C)cc1,94*,0.1,0.1,92*,10
O=C1OCCC1Sc1nnc(-c2ccco2)o1 (configuration not stated),.,.,.,.,11
O=C(O)CCCCCNc1ccc2nsnc2c1[N+](=O)[O-],.,.,.,.,9
COc1cc(S(=O)(=O)NCCN2CCOCC2)c(OC)cc1Cl,65*,0.4,0.9,12,13
CCOC(=O)Cn1c2ccccc2c2nc3ccccc3nc21,58*,0.4,1,-2,46*
CC(C)C(=O)NC(NC(=S)Nc1cccc2cccnc12)C(Cl)(Cl)Cl (configuration not stated),46,0.5,0.2,84*,4
CCOc1ccc(NS(=O)(=O)c2cnc(Cl)c(Cl)c2)cc1,.,.,.,.,8
O=C(CCC(=O)OCC(=O)c1ccc(F)cc1)NC1CCCCC1,29,0.7,0.8,17,9
